From the supplement of paper PMC3414501
Counter-ions that a name gives are not always drawn.

tested on: S. cerevisiae AD1-9 (efflux-pump deficient), vegetative growth in YPD; experiment: growth sensitivity score (doubling time z-score vs DMSO controls); higher = slower growth, strongly negative scores also mark growth inhibition (complete suppression), active = hit call of the paper; in the data active = 2 or more and inactive = the rest
Method in brief: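 Rich medium in microtiter plates was seeded with Saccharomyces cerevisiae strains BY4741 and AD1-9 at an OD600 of 0.065, and compounds were added as a 1:100 dilution of DMSO stock. A Tecan GENios reader recorded optical density every 15 min for 24 hours, with eight solvent-only wells in each experiment. Average doubling time was the time to reach a set generation point divided by generation number. The growth sensitivity score was the compound mean minus the solvent-only mean, divided by the solvent-only standard deviation.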

Compound	growth sensitivity score
COc1ccc2[nH]c([S+]([O-])Cc3ncc(C)c(OC)c3C)nc2c1 (stereo unspecified) [Esomeprazole mg] (stock concentration (mM, diluted 1:100): 4.8)	-2.89
CCOC(=O)O[C@]1(C(=O)OCCl)CC[C@H]2[C@@H]3CCC4=CC(=O)C=C[C@]4(C)[C@H]3[C@@H](O)C[C@@]21C [Loteprednol etabonate] (stock concentration (mM, diluted 1:100): 10)	5.74 (active)
COc1ccccc1N1CCN(CCCNc2cc(=O)n(C)c(=O)n2C)CC1 [Urapidil hydrochloride] (stock concentration (mM, diluted 1:100): 10)	-0.84 (inactive)
COc1ccc(-c2cc(=O)c3c(OC)c(OC)c(OC)c(OC)c3o2)cc1OC [Nobiletin] (stock concentration (mM, diluted 1:100): 10)	3.87 (active)
CCN1CCC[C@H]1CNC(=O)c1cc(S(N)(=O)=O)ccc1OC [Levosulpiride] (stock concentration (mM, diluted 1:100): 10)	-0.24 (inactive)
C[C@@H](O)[C@H]1C(=O)N2C(C(=O)O)=C(S[C@@H]3CN[C@H](C(=O)N(C)C)C3)[C@H](C)[C@H]12 [Meropenem] (stock concentration (mM, diluted 1:100): 11.4)	0.68 (inactive)
Clc1ccc2c(c1)CCc1cccnc1C2=C1CCNCC1 [Desloratadine] (stock concentration (mM, diluted 1:100): 10)	60.1 (active)
Cc1nc2n(c(=O)c1CCN1CCC(c3noc4cc(F)ccc34)CC1)CCCC2 [Risperidone] (stock concentration (mM, diluted 1:100): 10)	-2.71
C[C@H]1O[C@H](O[C@H]2[C@H](O)[C@@H](O)[C@@H](O[C@H]3[C@H](O)[C@@H](O)C(O)O[C@@H]3CO)O[C@@H]2CO)[C@H](O)[C@@H](O)[C@@H]1N[C@H]1C=C(CO)[C@@H](O)[C@H](O)[C@H]1O (stereo partly specified) [Acarbose] (stock concentration (mM, diluted 1:100): 10)	-2.1
NC(=O)c1cccnc1 [Nicotinamide] (stock concentration (mM, diluted 1:100): 10)	-0.97 (inactive)
CC(COc1ccccc1Cc1ccccc1)N1CCCCC1 (stereo unspecified) [Benproperine phosphate] (stock concentration (mM, diluted 1:100): 10)	3.29 (active)
Oc1ccc(C2CNCCc3c2cc(O)c(O)c3Cl)cc1 (stereo unspecified) [Fenoldopam mesylate] (stock concentration (mM, diluted 1:100): 7.7)	-1.09 (inactive)
O=C(c1ccc(F)cc1)C1CCN(CCn2c(=S)[nH]c3ccccc3c2=O)CC1 [Altanserin] (stock concentration (mM, diluted 1:100): 10)	-0.28 (inactive)
C[C@]12CCC(=O)C=C1CC[C@@H]1[C@@H]2C(=O)C[C@@]2(C)[C@H]1CC[C@]2(O)C(=O)CO [Cortisone] (stock concentration (mM, diluted 1:100): 10)	0.78 (inactive)
COc1cc(N)c(Cl)cc1C(=O)NC1CCN(CCCOc2ccc(F)cc2)CC1OC (stereo unspecified) [Cisapride] (stock concentration (mM, diluted 1:100): 10.5)	8.05 (active)
CCOC(=O)C1=C(C)NC(C)=C(C(=O)OCC)C1c1ccccc1/C=C/C(=O)OC(C)(C)C [Lacidipine] (stock concentration (mM, diluted 1:100): 10)	10.2 (active)
COc1ccc(CC2c3cc(OC)c(OC)cc3CC[N+]2(C)CCC(=O)OCCCCCOC(=O)CC[N+]2(C)CCc3cc(OC)c(OC)cc3C2Cc2ccc(OC)c(OC)c2)cc1OC (stereo unspecified) [Atracurium besylate] (stock concentration (mM, diluted 1:100): 10)	-2.52
C#C[C@]1(O)CC[C@H]2[C@@H]3[C@H](C)CC4=C(CCC(=O)C4)[C@H]3CC[C@@]21C [Tibolone] (stock concentration (mM, diluted 1:100): 10)	10.2 (active)

Compound	growth sensitivity score
CC1CCN(CCCC(=O)c2ccc(F)cc2)CC1 [Metylperon] (stock concentration (mM, diluted 1:100): 10)	1 (inactive)
CN1CCN(c2c(F)cc3c(=O)c(C(=O)O)cn4c3c2SCC4)CC1 [Rufloxacin hydrochloride] (stock concentration (mM, diluted 1:100): 10)	17.4 (active)
CCOC(=O)OC(C)OC1=C(C(=O)Nc2ccccn2)N(C)S(=O)(=O)c2ccccc21 (stereo unspecified) [Ampiroxicam] (stock concentration (mM, diluted 1:100): 10)	-0.54 (inactive)
O=C(O)Cc1ccccc1Nc1c(Cl)cccc1Cl [Diclofenac] (stock concentration (mM, diluted 1:100): 10)	4.97 (active)
CC(=O)Oc1ccccc1C(=O)Nc1ncc([N+](=O)[O-])s1 [Nitazoxanide] (stock concentration (mM, diluted 1:100): 10)	0.16 (inactive)
O=C1c2c(O)cc(O)cc2OC(c2ccc(O)c(O)c2)C1O (stereo unspecified) [Taxifolin] (stock concentration (mM, diluted 1:100): 10.1)	-0.17 (inactive)
CSc1nc2cc(Cl)c(Oc3cccc(Cl)c3Cl)cc2[nH]1 [Triclabendazole] (stock concentration (mM, diluted 1:100): 10)	74.8 (active)
CS(=O)(=O)c1ccc(C2=C(c3ccccc3)C(=O)OC2)cc1 [Rofecoxib] (stock concentration (mM, diluted 1:100): 10)	-0.37 (inactive)
CN1CCN(C2=Nc3cc(F)ccc3Cc3ccccc32)CC1 [Fluperlapine] (stock concentration (mM, diluted 1:100): 10)	2.12 (active)
C[C@H]1[C@H](OC(=O)CCC(=O)O)O[C@@H]2O[C@@]3(C)CC[C@H]4[C@H](C)CC[C@@H]1[C@@]24OO3 [Artesunate] (stock concentration (mM, diluted 1:100): 10)	23.2 (active)
COc1cc(C)c(Cc2cnc(N)nc2N)cc1OC [Ormetoprim] (stock concentration (mM, diluted 1:100): 10)	-2.46
CCCc1nc(C)c2c(=O)nc(-c3cc(S(=O)(=O)N4CCN(CC)CC4)ccc3OCC)[nH]n12 [Vardenafil citrate] (stock concentration (mM, diluted 1:100): 7.2)	0.43 (inactive)
CCC(C)(C)N=C(NC#N)Nc1cccnc1 [Tocris-1355] (stock concentration (mM, diluted 1:100): 9.9)	-1.02 (inactive)
CC1=C(C(=O)O)N2C(=O)[C@@H](NC(=O)[C@H](N)c3ccccc3)[C@H]2SC1 [Cephalexin monohydrate] (stock concentration (mM, diluted 1:100): 10)	-0.53 (inactive)
CN(C)CCC(c1ccc(Cl)cc1)c1ccccn1 (stereo unspecified) [Chlorpheniramine] (stock concentration (mM, diluted 1:100): 10)	-0.6 (inactive)
C[C@@H]1O[C@@H](OC[C@H]2O[C@@H](Oc3c(-c4ccc(O)c(O)c4)oc4cc(O)cc(O)c4c3=O)[C@H](O)[C@@H](O)[C@@H]2O)[C@H](O)[C@H](O)[C@H]1O [Rutin] (stock concentration (mM, diluted 1:100): 10)	0.28 (inactive)
CC(C)NCC(O)COc1ccc(COCCOC(C)C)cc1 (stereo unspecified) [Bisoprolol fumarate] (stock concentration (mM, diluted 1:100): 8.5)	-0.36 (inactive)
CC[C@H](C)C(=O)O[C@H]1C[C@H](O)C=C2C=C[C@H](C)[C@H](CC[C@@H](O)C[C@@H](O)CC(=O)O)[C@H]21 [Pravastatin sodium] (stock concentration (mM, diluted 1:100): 9.5)	13.6 (active)
